Test results: PubChem BioAssay AID1508600 (Functional Genomics Laboratory (NCATS/FGL), 2020)
About 3,700 (7%) of roughly 53,000 sequences were called active. This is one part of a sample in which actives are shown more often than they occur. Values without a mark were called inactive.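 The calls were made as follows: active = gene knockdowns whose robust z-score for IL-1 alpha signal is at least 2 or at most -2, so actives lie on both sides; inactive = the rest.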

Experiment: Components of the Cytosolic LPS Sensing Pathway: Gene Identification via Genome-wide siRNA Screen;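 also: robust z of the log signal after scaling to non-targeting control siRNA wells of the plate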
Conditions: RAW264.7 macrophages, IL-1a HTRF, actives lie on both sides, screened at 100 nM (by protocol), cells primed 5 h with Pam3CSK4 first
How it was run: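 IL-1a HTRF of supernatants after 24 hour LipidA transfection of Pam3CSK4-primed (5 hours) RAW264.7 cells, 48h post-siRNA transfection (100 nM). Scores: percent of plate negative-control median, then log-based robust z-score.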

Going from GGAAAAAAAAAAGCAGUGATT against Phactr4 to GGUCUGAUACCUCAUUCCATT against Il22ra2, the z-score falls from 0.662 to -1.21.

Going from GGACUUUCGUCGUACUCGUTT against Terf1 to GGCCUGGUGCUACUUCUCATT against Fam160a2, the z-score rises from -1.73 to -0.0704.

First: CGUAAACACUCCUAACUUUTT against Hif1a
Second: GGUCAGAAGAGAUGCCAAUTT against Hcar1
The z-score of the first is lower: -0.543 for the first, -0.494 for the second.

Going from CCGCAGUUGUCUUUCAAGATT against Dcaf1 to AGAAUCUUUAAAGGAAGUCTT against Olfr325, the z-score falls from 0.724 to 0.229.

First: GCCAUGACUAUGUUUUCCGTT against St6galnac1
Second: CGGCUCAUCCGAUAUAUCCTT against Hcn2
The z-score of the first is higher: -0.578 for the first, -1.39 for the second.

First: GGGCAGUAAGGACAGUUUUTT against Oaz1
Second: GGACUAAUCCCAUUUUCUUTT against Zfp422
The z-score of the first is higher: 0.406 for the first, -0.292 for the second.

Compared with GGCCGAGAAGAUCAAAGCATT against Mrpl12, GCUGGAAUAUCAUUUCCCATT against Pdpk1 is lower in z-score: -0.116 for the first, -1.01 for the second.

Compared with GGAGAGCUGUUUGACUACATT against Melk, CCAGCAAAAUCACUUAAUATT against Emb is lower in z-score: 1.45 for the first, -0.648 for the second.

First: GCAACGAAGUGAAUUUGUUTT against Epha5
Second: GCUAGACCAGAAGAAAGUATT against Gid8
The z-score of the first is higher: -0.139 for the first, -1.65 for the second.

Compared with GCCAGAGCUAGUUGAAUCCTT against Rce1, GGCCCUGUGUUUAUCAAAGTT against Cntn3 is lower in z-score: 1.14 for the first, 0.814 for the second.

Compared with GGACCCAGAUGUGACUGAGTT against Svil, GGAAGCUUUUGUCGGUCCATT against Hap1 is lower in z-score: 0.242 for the first, -0.361 for the second.

First: AACUUUCUCAUUCUUACUGTT against Olfr961
Second: GCAUGCUGAGGGACACAGUTT against 1810055G02Rik
The z-score of the first is higher: -1.22 for the first, -1.6 for the second.

Going from GAUCACACUGAAAUCAUCATT against Nudt11 to GGCAUCACUGGUAAACAUUTT against Frzb, the z-score rises from -1.71 to -0.196.

Going from GGGAAAGUUUUGUUCUGUATT against Ezr to CCGCGUGUUCCUUCUGAUUTT against S1pr3, the z-score rises from 0.31 to 1.43.

Going from GGGAACUGUUCCAUCUUGCTT against Olfr606 to GGAAGUUCCGUCGAUUUGATT against Cyp8b1, the z-score falls from 0.979 to -0.604.

Compared with GGCUGCCUAUCCCUAAACUTT against Cpt2, GGUGGUUUACCAAACGGUGTT against Ces2g is higher in z-score: -0.625 for the first, -0.00874 for the second.

Going from GGCCAGAGCAUUUUCUUCATT against Pif1 to GGAUGAAGGAAUCCAUGCATT against Pcdhga6, the z-score falls from 0.72 to -0.133.

Compared with GGUACCUCUACACAGAUGATT against Fgf21, GGCCUGGAUGAAUGAAAAGTT against Gins4 is higher in z-score: 0.0136 for the first, 0.665 for the second.

Going from GCUAUUUGACUUGUUGUAATT against Rab30 to CGCAAGUAUUUCCACCAUATT against Clk4, the z-score falls from 0.269 to -0.41.

Compared with GGUUUGAGAAUUUGAAGGUTT against Map2k3os, GGUCCUCUGGUUCAACAUUTT against Olfr638 is lower in z-score: 0.273 for the first, -0.405 for the second.

First: GGAGAUGAAGAAGAUAUUGTT against Smoc2
Second: GGUCUACUUCUUUUUUACGTT against Sema4d
The z-score of the first is lower: -0.764 for the first, 0.467 for the second.

Going from “CCCUGCUGGUUGGUAAUCATT against F830005K03Rik” to GCUAAGAUUGUCAUGAUGUTT against Bambi, the z-score falls from 0.548 to -1.02.

First: GGAAAGAAGGUGAACAACATT against Phax
Second: GGGAGAACCAGCACAACAUTT against Cavin2
The z-score of the first is higher: 1.96 for the first, -1.8 for the second.

Compared with GGAAGACAUUCACGAUUGUTT against Deptor, GGGAUCAUUGCUGUCCUCUTT against Adora2b is lower in z-score: -0.0976 for the first, -1.33 for the second.

Going from GGAACUUUCCUUUUUUGUCTT against Serpinb5 to GGUGAUGAUGUCCAGAAGUTT against Kdm4d, the z-score falls from 0.889 to -0.913.

Going from GGAGAAAGUCUUUGUGAACTT against Lipc to GGCUUUCUUUUUGAAAGAATT against Arhgap10, the z-score rises from -1.1 to 0.78.

Compared with GGAACCUACUUGUUACCUUTT against Nlrp5, GCCGGGAGAAAUAAAUGGUTT against Mif is lower in z-score: 0.731 for the first, -0.654 for the second.

First: GGAAAAACUCUUCUUCACGTT against Nphs1
Second: GGAGGACUCUGCUUCCAUATT against Pwwp3b
The z-score of the first is higher: -0.0272 for the first, -0.848 for the second.

Compared with GGUUCUGGAAGUGAAGGUGTT against Prg2, GCUAUUGGUGCUUCAGUCCTT against Rtel1 is lower in z-score: -0.00973 for the first, -0.458 for the second.

Compared with GCCGUGUUCAUGAAUAAACTT against Glce, GCUCUGUGAGCGAAAGUUCTT against Synpo2 is higher in z-score: -0.392 for the first, 1.72 for the second.

Going from CGUGGUCAGCGAGAGAGAATT against Sohlh1 to GGAUGCUGACAACAUAUACTT against Plk3, the z-score falls from 1.19 to -0.726.

First: CGCUGCUUUUCCUAGCAGATT against Orai1
Second: GCUCCAACAAGGCAUAAAATT against Dis3
The z-score of the first is higher: 0.194 for the first, -1.71 for the second.

Compared with CGUUGAACUAGCAGUGGACTT against Arel1, GUCUACAUCAACAUGCCUGTT against Hcst is higher in z-score: 0.304 for the first, 0.729 for the second.

First: GGCUUAAUUACACAUGUUCTT against Il6
Second: GGACAAGAAAAAGUCCAGATT against Dhx38
The z-score of the first is higher: -1.09 for the first, -1.17 for the second.

Compared with GCAGGGAAUAGCAAACUUATT against Nfil3, GGAAAGGAGAGGUGUGUUCTT against Asb7 is lower in z-score: 1.18 for the first, 0.431 for the second.

Compared with CCUGCUUAUUUAUGUACGATT against Tob2, GGUACCUUAAACUCAUGAATT against Ifnb1 is lower in z-score: 1.27 for the first, 0.773 for the second.

Going from GCGAACCCUAAGUAAGAAGTT against U2surp to GCGAGAUGCCAACAAACUGTT against Pacs1, the z-score rises from -0.989 to 0.678.

Going from GCUACCUAUGCCAAUAUCATT against Efemp1 to GGAACCUAUCCAAGAAGUATT against Ckap2, the z-score rises from -0.787 to 0.428.

First: GGCCUUGUAUAAAACACAUTT against Pah
Second: CCAGCUUGUUACUAAGUAATT against Mgat3
The z-score of the first is higher: 0.293 for the first, -0.227 for the second.

First: GCAGGGAGGCAUCUUCUUUTT against Olfr3
Second: GGUUCUUUCCAAACAAGAGTT against Evc
The z-score of the first is lower: -0.22 for the first, 1.1 for the second.

Compared with GGAGGUCAUCAACGUGCUATT against Nucb1, GGUAAAAUUGUCCAAGGAATT against Clec2i is higher in z-score: -0.339 for the first, -0.109 for the second.

First: GGCCAAGAAGACAAGAAAATT against Ddx54
Second: GGAAUAUGUUUAGCAUCUGTT against Mfsd5
The z-score of the first is higher: 0.502 for the first, -0.437 for the second.

Sequence GGCACAUAUGAGGACUACCTT against Myl6b has a z-score of 0.786.

For CCAUGAGAACCUGAUGAAUTT against Pag1, the z-score was -2.38 (active).
In the case of GGAAGGAUAUUGGUUACCATT against Zmynd11, the z-score is reported as -2.28 (active).
With GCUUUUAAAGCAUGGGCAGTT against Alb the z-score was 2.44 (active).
With GGAAAUAAAGUGAGUUUUGTT against Etaa1 the z-score was 4.95 (active).
In the case of GGCCUUGAAGGAGUAUGAGTT against Atp2a3, the z-score is reported as -2.62 (active).
In the case of GGCUGUCUUGUCCAAAUGUTT against Olfr1357, the z-score is reported as -2.9 (active).
In the case of GGGUAUAGAAUGAUUAUGGTT against Ly6g2, the z-score is reported as -2.39 (active).
In the case of GGAUGAAGUUCUUUUUCAATT against Pdcd11, the z-score is reported as 2.28 (active).
With GGAUCUGAAGGUGAUGUCATT against H2-Q10 the z-score was -2.72 (active).
With CCGUGUGAAUCCCUGCAUUTT against Aldoa the z-score was -2.85 (active).
In the case of GGGAAGAAGACUGACAAGCTT against Lars, the z-score is reported as 2.03 (active).
For GGUGAUAACUCCGGGCCAATT against Fam3b, the z-score was 2.32 (active).
In the case of GCAGAAGAAGAAGGGUUCCTT against Emx1, the z-score is reported as 3.59 (active).
With GGAGUUCAGCAACCUGUUGTT against Tmem97 the z-score was -2.08 (active).
In the case of CCUCAAACCAUCAACAACCTT against Six3, the z-score is reported as -2.04 (active).
With CGGUCAUUAAAACUUACAGTT against Hells the z-score was 2.69 (active).
For CCACUUCCGAUGAGCCAGATT against Mrps10, the z-score was -3.31 (active).
In the case of GGUUUUCCUGUUCAAUUCUTT against Olfr586, the z-score is reported as 2.4 (active).
With GGAAGAUGUCUCCUAUGAGTT against Hebp1 the z-score was -2.42 (active).
In the case of GGGCAUCACUUGUAAUUAATT against Bcl10, the z-score is reported as -2.06 (active).
In the case of GUCACAGUACCCAAAAUGUTT against Olfr979, the z-score is reported as -2.42 (active).
In the case of GAGUACCAGCUGUUGUUCATT against Olfr392, the z-score is reported as 4.22 (active).
With CGGUACAAAUGAUUUCUGATT against Pcolce2 the z-score was 2.04 (active).
